This is a sample that favours compounds with a hit; in the whole collection about 9.9% have one here.
Tau fibril ThT – tau fibrillization inhibition (ThT binding); P10636; recombinant tau K18 P301L, heparin-induced fibrillization, ThT fluorescence; Potency, µM (titrated, usually from 57.4 µM), for inactives: at the highest dose activity, negative = inhibition, hits mostly inhibitors; actives 2.1% (n = 270,000); also: nearly all actives have a fitted effect of over 55% in size
Target sequence (P10636 561-689 P618L limits assumed): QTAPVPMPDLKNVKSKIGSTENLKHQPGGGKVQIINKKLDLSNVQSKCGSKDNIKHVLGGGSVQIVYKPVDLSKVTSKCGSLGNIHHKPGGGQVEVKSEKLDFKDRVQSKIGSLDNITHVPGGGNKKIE
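Fibril formation assay: tau K18 P301L at 15 uM with trace Alexa 594 label, heparin inducer 20 uM, pH 7 sodium acetate buffer, 37 C for 6 hr; endpoint ThT signal.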
Tau fluor counter – counter-screen for tau fibril formation inhibitors; tau K18 P301L Alexa594 fluorescence, heparin fibrillization; Potency, µM (doses to about 57.7 µM), inactives show top-dose activity change, negative = decrease; actives 0.93% (n = 280,000); AID 1463; also: nearly all actives have a fitted effect of over 55% in size
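Human tau K18 P301L (15 uM unlabeled, 0.24 uM Alexa 594-labeled) in 100 mM sodium acetate pH 7 with 20 uM heparin, 6 hr at 37 C. ThT 30 uM added, 1 hr ambient; Alexa 594 FP and total fluorescence read at 555/632 nm.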
ALDH1A1 inh – inhibitors of human aldehyde dehydrogenase 1A1; Purified ALDH1A1, NADH fluorescence, propionaldehyde substrate; Potency, µM (doses to about 75.3 µM), for inactives: at the highest dose activity, negative = inhibition, actives largely listed as inhibitors; actives 7.3% (n = 220,000); active = well fitted inhibition curve with a large enough effect, not every such curve was filed as active; inconclusive = small, poorly fitted or top-dose-only effect, or another doubt; inactive = no such curve, though single readings can be large or run the other way;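 also: plate controls were no enzyme wells and a reference inhibitor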
HPGD block – HPGD (human) dehydrogenase inhibition; P15428; purified HPGD, NADH fluorescence kinetic, PGE2 substrate; Potency, µM, for inactives: at the top dose activity change, negative = inhibition, usual class: inhibitors; actives 4.3% (n = 150,000); AID 894; active = well fitted inhibition curve with a large enough effect, not every such curve was filed as active; inconclusive = small, poorly fitted or top-dose-only effect, or another doubt; inactive = no such curve, though single readings can be large or run the other way
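20 nM HPGD preincubated 15 min at room temperature with compound in 50 mM Tris-HCl pH 8, 0.01% Tween 20. Started with 1 mM NAD+ and 30 uM prostaglandin E2; NADH fluorescence (360/450 nm) read 5 times over 30-s intervals, last minus first.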
Tau FP inhib – tau fibrillization inhibition (FP). P10636. K18 P301L tau heparin fibrillization, Alexa594 FP, 6 h. Potency, µM (doses to about 57.7 µM), inactives show at the highest dose activity, negative = inhibition, actives largely listed as inhibitors. actives 0.39% (n = 280,000). AID 1468; also: nearly all actives have a fitted effect of over 55% in size
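Human K18 P301L fragment (15 uM unlabeled plus 0.24 uM Alexa 594-labeled) in 100 mM sodium acetate pH 7 with compound, aggregation induced by 20 uM heparin for 6 hr at 37 C. ThT (30 uM) added for 1 hr, then Alexa 594 FP read.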
JMJD2E inh – JMJD2E (human) inhibition. B2RXH2. JMJD2E catalytic domain, FDH-coupled NADH fluorescence (FDH is formaldehyde dehydrogenase). Potency, µM (highest dose often 57.1 µM), without a hit: at the highest dose activity change, negative = inhibition, actives largely listed as inhibitors. actives 1.6% (n = 230,000); active = well fitted inhibition curve with a large enough effect, not every such curve was filed as active; inconclusive = small, poorly fitted or top-dose-only effect, or another doubt; inactive = no such curve, though single readings can be large or run the other way;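 also: 0% = wells with enzyme and -100% = buffer wells without enzyme; nearly all actives have a fitted effect of over 50% in size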
Target sequence (B2RXH2 1-337 limits assumed): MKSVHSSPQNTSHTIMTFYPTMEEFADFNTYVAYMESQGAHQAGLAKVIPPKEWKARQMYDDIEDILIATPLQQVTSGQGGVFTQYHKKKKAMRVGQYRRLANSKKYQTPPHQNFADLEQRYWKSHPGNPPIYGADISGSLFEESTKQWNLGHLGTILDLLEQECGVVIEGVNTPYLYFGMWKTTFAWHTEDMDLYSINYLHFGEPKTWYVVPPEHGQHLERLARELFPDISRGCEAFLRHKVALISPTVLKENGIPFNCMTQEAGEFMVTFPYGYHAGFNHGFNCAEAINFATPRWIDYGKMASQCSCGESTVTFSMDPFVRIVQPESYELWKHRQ
An asterisk follows results filed as active; ? = inconclusive; / = no result given; [ ] = remark or other dose. Unless noted, calls follow the shape of the dose curve; as a rule, active = well fitted curve in the direction sought with a large enough effect; inconclusive = small, poorly fitted or top-dose-only effect, or another doubt; inactive = no such curve, though single readings can be large; an effect the other way counts as inactive or inconclusive. Unless noted, % is scaled to controls: 0 for no effect and ±100 for the full control effect; potency is read from the fitted curve at half-maximal effect.

SMILES	Tau fibril ThT	Tau fluor counter	ALDH1A1 inh	HPGD block	Tau FP inhib	JMJD2E inh
COC(=O)C1=C(C)NC(=S)NC1c1sccc1C (stereo unspecified)	4.8%	8.8%	11.2µM*	/	?	1.9%
COc1ccc(/C=C(\C#N)C(=O)OCC(=O)NC2CC2)cc1	-1.8%	-0.4%	20µM*	/	-3.9%	-8.0%
c1ccc(SCCOCCn2cncn2)cc1	-0.9%	0.5%	28.2µM*	-1.2%	-1.2%	?
O=C(CCNc1ccc(F)cc1)c1cc2ccccc2o1	?	-20.1%	0.1µM*	/	5.6%	-14.3%
Cn1c(-c2c(N)n(CCCc3ccccc3)c3nc4ccccc4nc23)nc2ccccc21	4.1%	3.0%	?	?	4.4%	-4.8%
CCOc1ccc(N2C(=O)CN(O)C=C3N=c4ccccc4=C32)cc1	-10.4%	-8.3%	10µM*	/	-7.8%	3.4%
COc1ccc(C(=O)Nc2nnc(-c3ccco3)s2)cc1	-11.9%	-8.7%	-16.8%	?	-11.7%	-22.1%
CC(C)(C)NC(=O)/C(=C/c1ccco1)c1ccccc1	-8.7%	-2.5%	-8.0%	3.0%	-5.5%	9.4%
CC1CCc2cc(F)ccc2N1C(=O)CCl (stereo unspecified)	-7.8%	-6.2%	0.141µM*	/	-2.0%	2.8%
c1ccc(-c2nnc(CSc3nc4ccccc4[nH]3)o2)cc1	-0.2%	-9.9%	-8.3%	28.2µM*	-8.0%	6.8%
Cc1ccc(CN2C(=O)SC(Nc3ccc(Cl)cc3)C2=O)cc1 (stereo unspecified)	-6.2%	?	/	/	?	/
CCOC(=O)c1cnc(N2CCN(c3ccc(OC)cc3)CC2)c2ccccc12	?	?	/	/	8.1%	/
Cc1c(C(=O)O)oc2ccc(S(=O)(=O)N3CCC(C)CC3)cc12	7.1%	7.4%	0.7%	11.2µM*	5.3%	3.7%
CCC1CN(C(=O)N2CCC(C(=O)NCCC3=CCCCC3)CC2)c2ccccc2O1 (stereo unspecified)	6.6%	?	/	/	10.2%	/
Cc1ccc(NC2=C/C(=N/S(=O)(=O)c3cccs3)c3ccccc3C2=O)cc1C	-6.1%	-16.5%	2.7%	-6.0%	5.1%	8.0%
CN1CCN(S(=O)(=O)c2cccc(C(=O)NCc3ccccc3Cl)c2)CC1	-6.4%	-6.5%	5.9%	/	-1.5%	1.2%
C=Cc1ccc(CSc2cc(C)nc3nc(C)nn23)cc1	-5.7%	-2.6%	/	/	2.1%	-0.9%
Cc1ccc(-c2cc(=O)c3cc(Cl)ccc3[nH]2)cc1	-2.4%[81.4 µM]	-1.7%[81.3 µM]	-0.6%[120 µM]	-11.5%	-0.9%[81.3 µM]	1.2%
Cc1c(N=C2NC(=O)/C(=C/c3cccc([N+](=O)[O-])c3)S2)c(=O)n(-c2ccccc2)n1C	-3.1%	0.2%	5.5%	2.51µM*	-8.7%	-12.7%
S=C1SCN(C2CCCCCCCCCCC2)CN1C1CCCCCCCCCCC1	/	/	0.3%[13.5 µM]	-4.5%	/	/
Cc1ccc(C)c(OCCCC(=O)Nc2ccccc2C(N)=O)c1	2.2%	-1.2%	23.8µM*	/	1.4%	9.6%
COc1ccc(N(CC(=O)NCCC2=CCCCC2)S(C)(=O)=O)cc1	-3.9%	-9.1%	?	2.9%	3.0%	-9.3%
CCN(C(=O)CN1C(=S)NC(C)(C)CC1C)c1ccc(C)c(C)c1 (stereo unspecified)	2.1%	4.4%	28.2µM*	/	-0.4%	-6.8%
Cc1ccc(S(=O)(=O)N2CCOCC2)cc1NC(=O)CSc1n[nH]c(N)n1	5.2%	2.3%	0.4%	/	0.5%	-3.6%
CC1=NN(c2ccccc2)C(=O)C1N=Nc1ccc(N)cc1 (stereo unspecified)	11.2µM*	15.8µM*[quencher]	?	-14.2%	-10.8%	14.1µM*

Compound activity: PubChem BioAssay, National Center for Advancing Translational Sciences (NCATS)
